Measured values from PubChem BioAssay (NCATS).

Experiment: qHTS profiling of the MIPE4 collection as inhibitors of Plasmodium falciparum (DD2) proliferation (AID 743345)
Conditions: P. falciparum Dd2 in erythrocytes, SYBR Green DNA, 72 h; at 28.5 µM (top of the series) unless noted
Description: Plasmodium falciparum is a virulent malarial parasite that kills 1-2 million people worldwide each year. Transmitted by mosquitoes, the sporozoite form of the parasite enters the blood stream to infect hepatocytes, where they become merozoites that infect red blood cells (erythrocytes). Within erythrocytes, merozoites begin a […] cycle of growth and division, after which the parasite is released to infect new red blood cells. Gametocytes, which form within erythrocytes as well, circulate in the bloodstream and are ingested by the mosquito, thereby completing the life cycle. To profile malarial isolates for differential chemical responses and to identify inhibitors of malarial growth, an assay that measures P. falciparum growth and replication within erythrocytes was employed. This assay uses a DNA binding fluorescent dye (SYBR Green) to detect parasite DNA following cell lysis. Because mature erythrocytes lack DNA, only Plasmodium-derived DNA is detected.
The SYBR Green viability assay was adapted from a method described previously (Plouffe et al., 2008). For screening 3 ul culture medium was dispensed into 1536 well black clear bottom plates (Aurora Biotechnologies) using a Multidrop Combi (Thermo Fisher Scientific Inc.), 23 nL compounds in DMSO were added by a pin tool (Kalypsys), and 5 ul of erythrocytes infected with P. falciparum (0.3% parasitemia, 2.5% hematocrit final concentration) were added. The plates were incubated at 37 C in a humidified incubator in 5% CO2 for 72 h, and 2 ul lysis buffer (20 mM Tris HCl, 10 mM EDTA, 0.16% saponin, 1.6% triton X, 10X SYBR Green I supplied as 10,000X […] by Invitrogen) was added to each well. The plates were mixed for 25 sec with gentle shaking and incubated overnight at room temperature in the dark. The following morning, fluorescence intensity at 485(14) nm excitation and 535(25) nm emission wavelengths was measured on an EnVision (Perkin Elmer) plate reader. Plate reads were normalized relative to the control inhibitor (0.29 uM artemisinin) and vehicle (DMSO) wells present on each plate and then corrected by an algorithm using vehicle-only control plates at the beginning and end of the compound plate stack.

Compound | parasite growth remaining, % of DMSO control (lower = more inhibition)
Cc1ccc(C(=O)N(CCCN)[C@@H](c2nc3cc(Cl)ccc3c(=O)n2Cc2ccccc2)C(C)C)cc1 | 7.03%
Cc1nn(Cc2ccccc2Cl)c(C)c1CN(C)CC(O)COc1ccc(Cl)cc1 (stereo not given) | 18.8%
N#CC1(c2cccc(C(=O)Nc3cc(Oc4ccc5nc(NC(=O)C6CC6)sc5n4)ccc3F)c2Cl)CC1 | 28.8%
Oc1ccc(C=Cc2cc(O)cc(O)c2)cc1 | 96.9%
O=c1[nH]c(=O)n([C@H]2C[C@@H](O)[C@@H](CO)O2)cc1C(F)(F)F | 62%
CC(O)=C(C#N)C(=O)Nc1ccc(C(F)(F)F)cc1 | 89.7%
CN(CC=CC#CC(C)(C)C)Cc1cccc2ccccc12 | 79.2%
C[C@@H](O)[C@H]1C(=O)N2C(C(=O)OCOC(=O)C(C)(C)C)=C(SC3CN(C4=NCCS4)C3)[C@H](C)[C@H]12 | 99.9%
C=CC[N+]1([C@H]2C[C@H]3[C@@H]4CC[C@H]5C[C@H](O)[C@@H](N6CCOCC6)C[C@]5(C)[C@@H]4CC[C@]3(C)[C@H]2OC(C)=O)CCCC1 | 41%
FC(F)(F)c1ccc(C=Cc2nc(COc3ccc(CCCCn4ccnn4)cc3)co2)cc1 | 85.5%
CNC(=O)c1cc(COc2nnc(Nc3ccc(Cl)cc3)c3ccoc23)ccn1 | 79.6%
C[C@@H]1CCO[C@H]2Cn3cc(C(=O)NCc4ccc(F)cc4F)c(=O)c(O)c3C(=O)N12 | 53.9%
CO[C@H]1/C=C\O[C@@]2(C)Oc3c(C)c(O)c4c(O)c(c(C=NN5CCN(C6CCCC6)CC5)c(O)c4c3C2=O)NC(=O)C(C)=CC=C[C@H](C)[C@H](O)[C@@H](C)[C@@H](O)[C@@H](C)[C@H](OC(C)=O)[C@H]1C | 6.13%
CCC(=C(c1ccc(O)cc1)c1ccc(OCCNC)cc1)c1ccccc1 | 15.1%
CN1CCN2c3ncccc3Cc3ccccc3C2C1 (stereo not given) | 93.6%
O=C(CO)N1CCC(c2[nH]nc(-c3ccc(Cl)cc3)c2-c2ccncn2)CC1 | 82.9%
CN1CCC(COc2cnc(-c3cccc(Cn4nc(-c5cccc(C#N)c5)ccc4=O)c3)nc2)CC1 | 10.5%
CCCCCCCCCCCCCC(=O)N[C@H](CO)[C@H](O)c1ccc([N+](=O)[O-])cc1 | 85.8%
COC(=O)N1CCN(Cc2cccc(NC(=O)Nc3ccc(C)nc3)c2F)CC1 | 71.8%
COc1c(C)c2c(c(O)c1CC=C(C)CCC(=O)O)C(=O)OC2 | 17.9%

Compound | parasite growth remaining, % of DMSO control (lower = more inhibition)
OC1CCC(Nc2ncc3nc(Nc4c(F)cc(F)cc4F)n([C@@H]4CCOC4)c3n2)CC1 (stereo not given in full) | 84.7%
CCCCC(C)(C)[C@H](O)C=C[C@H]1[C@H](O)CC(=O)[C@H]1CC=CCCCC(=O)O | 135%
CN1CCc2c(n(Cc3ccc(C(=O)NO)cc3)c3ccccc23)C1 | 11.6%
CCCCN(CCCC)CC(O)c1cc(Cl)cc2c1-c1ccc(Cl)cc1C2=Cc1ccc(Cl)cc1 (stereo not given) | 7.19%
COc1nccc(-c2c(-c3ccc(F)cc3)ncn2C2CCC(O)CC2)n1 (stereo not given) | 80%
CC1CNc2c(cccc2S(=O)(=O)N[C@@H](CCCN=C(N)N)C(=O)N2CC[C@@H](C)C[C@@H]2C(=O)O)C1 (stereo not given in full) | 91.3%
O=C1CN2Cc3c(ccc(Cl)c3Cl)N=C2N1 | 91.6%
O=C(c1ccc(C=Cc2n[nH]c3ccccc23)cc1)N1CCNCC1 | 31.2%
CC(C)(O)CC(=O)NCCn1ccc2ncnc(Nc3ccc(Oc4cccc(C(F)(F)F)c4)c(Cl)c3)c21 | 18.3%
Nc1ccc(-c2ccc3ncc4ccc(=O)n(-c5cccc(C(F)(F)F)c5)c4c3c2)cn1 | 5.9%
Cc1[nH]c(C=C2C(=O)Nc3ccc(S(=O)(=O)N(C)c4cccc(Cl)c4)cc32)c(C)c1C(=O)N1CCN(C)CC1 | 9.96%
CCCCn1c(=O)n(Cc2ccccc2F)c(=O)c2[nH]c(Cc3ccc(NC(C)=O)cc3)nc21 | 85.9%
CC(=O)N1CCN(c2ccc(OCc3nn(C)c(C)c3-c3cccc4c(CCCOc5cc(C)c(Cl)c(C)c5)c(C(=O)O)n(Cc5cccnc5)c34)cc2)CC1 | 15.1%
NCC1CCC(C(=O)O)CC1 (stereo not given) | 105%
CCC=CC[C@H]1C(=O)CC[C@@H]1CC(=O)OC | 109%
CN(C)CCN(C)C(=O)c1ccc(NC(=O)Nc2ccc(-c3nc(N4CCOCC4)c4ccn(CC(F)(F)F)c4n3)cc2)cc1 | 8.31%
COc1ccc(-c2cc(=O)c3c(O)cc(O[C@@H]4O[C@H](CO[C@@H]5O[C@@H](C)[C@H](O)[C@@H](O)[C@@H]5O)[C@@H](O)[C@H](O)[C@@H]4O)cc3o2)cc1O | 28.6%
CC(C)CN(C[C@H](O)[C@H](Cc1ccccc1)NC(=O)O[C@H]1CCOC1)S(=O)(=O)c1ccc(N)cc1 | 73.7%
CC[C@H]1OC(=O)[C@H](C)[C@@H](O[C@H]2C[C@@](C)(OC)[C@@H](O)[C@H](C)O2)[C@H](C)[C@@H](O[C@@H]2O[C@H](C)C[C@H](N(C)C)[C@H]2O)[C@](C)(O)C[C@H](C)C(=NOCOCCOC)[C@H](C)[C@@H](O)[C@]1(C)O | 62.4%
N=C1SC(=Cc2ccc(-c3ccc4c(c3)C(=O)NC4=O)o2)C(=O)N1c1ccc(Br)cc1 | 21.3%
